Results filed as inconclusive are left out. A call without a number means that no potency is given here. Active and inactive are the calls of the source. The call rests on the fitted dose curve; in most records, active means well fitted cell-killing curve with a large enough effect; inconclusive means small, poorly fitted or top-dose-only effect; inactive means flat fitted curve, though single readings scatter.
assay: qHTS of pediatric cancer cell lines to identify multiple opportunities for drug repurposing: Primary screen for control Hh wild type fibroblast cells (AID 1347106); details: Hh wild-type fibroblast viability, CellTiter-Glo luminescence, 48 h; series mostly up to 46 µM; further: nearly all actives have a fitted effect of over 55% in size
Excerpt: Drug repurposing or repositioning has been offered as a strategy for drug development in oncology programs. This approach has special potential for childhood cancers and other rare or orphan diseases, where the expected return on new drug development has been a disincentive to pharmaceuticals.
In this project we exploit the poly-pharmacology of drugs to discover new indications via phenotypic screening of a panel of 19 well-characterized cell lines derived from solid tumors seen in children and adolescents. The goal is to identify approved drugs with previously unrecognized anticancer properties that has the potential to reveal new mechanisms and biological processes involved in carcinogenesis or drug resistance. We employed a titration-based paradigm (quantitative high-throughput screening or qHTS), where all compounds were tested at multiple concentrations for their effect on cell viability. Concentration-response curves (CRCs) were derived directly from the primary screen, and both potency and efficacy values were used to identify compounds with robust bioactivity profiles. We screened the NIH Chemical Genomics Center (NCGC) Pharmaceutical Collection (NPC) and Mechanism Interrogation Plate (MIPE) small molecule collections of approved and investigational compounds against these cell lines; and measured metabolically active cells after 48 hours of compound treatment as a proxy for cell viability.
Assay Submitter: Nathalia J. Martinez, National Center for Advancing Translational Sciences, National Institutes of Health, Rockville, MD, USA; email: natalia.martinez@nih.gov
[1] Shen, M et al. Quantitative high-throughput phenotypic screening of pediatric cancer cell lines identifies multiple opportunities for drug repurposing. Oncotarget 2017 Dec 19;9(4):4758-4772. PMID 29435139.
The cells were obtained from University of North Carolina (UNC), Pediatric Preclinical Testing Program (PPT), and Coriell Institute (CI).
qHTS cell viability assay:
Cells were assayed in growth media at a density of 500-1,000 cells/well. Five microliters of cells were dispensed into 1,536-well, white, solid-bottom, TC-treated plates (Greiner Bio One) using a multidrop dispenser and incubated at 37 degrees C, 5% CO2, under a humidified atmosphere for 5 hours. Twenty-three nanoliters of compounds and controls (neutral control DMSO or positive control bortezomib at final concentration of 2.3 µM) were subsequently transferred by Kalypsys pintool. For primary screens, the MIPE collection was tested at 11-point dilutions (final concentrations range from 0.78 nM to 46 µM) and the NPC collection at 8-point dilutions (final concentrations range from 0.59 nM to 46 µM). Compounds tested in follow-up screens were assayed at 11-point dilutions. Cells were incubated for 48 hours, followed by addition of 3 µL of CellTiter-Glo (Promega). After a 15 min incubation at room temperature, samples were analyzed for luminescence intensity using a ViewLux High-throughput CCD imager equipped with clear filters.
Potency means the concentration at half of the fitted maximal effect.

SMILES | Potency
Cc1cc(Nc2nc(N[C@@H](C)c3ccc(F)cc3)c(C#N)cc2F)n[nH]1 | 14.8 µM (active)
COC(=O)C[C@](O)(CCCC(C)(C)O)C(=O)O[C@@H]1C(OC)=C[C@]23CCCN2CCc2cc4c(cc2[C@H]13)OCO4 | inactive
COc1cc2ncn(-c3cc(OCc4ccccc4C(F)(F)F)c(C(N)=O)s3)c2cc1OC | 18.7 µM (active)
O=c1[nH]c(=O)n(C2CCCO2)cc1F (stereo not given) | inactive
CC(C)c1ccc(Cn2ccc3c4c(N)nc(NC5CC5)nc4ccc32)cc1 | inactive
COc1ccc(C=Cc2cc(OC)c(OC)c(OC)c2)cc1O | inactive
CC(C)Nc1cc(C(F)(F)F)cc2nc(NC(=O)c3cccnc3)nn12 | inactive
CCOC(=O)C1=C(C)NC2=C(C(=O)CC(C)(C)C2)C1c1ccc(-c2ccccc2)cc1 (stereo not given) | inactive
Cc1[nH]c2ccccc2c1CCNCc1ccc(C=CC(=O)NO)cc1 | 1.87 µM (active)
COc1cc2c(Oc3ccc(-c4cnc(Nc5ccc(F)cc5)n(C)c4=O)cc3F)ccnc2cc1OCCCN1CCOCC1 | 23.5 µM (active)
COc1cc(C(C)C)c2c(c1)S(=O)(=O)N(COc1cc(=O)n3cccc(OCCN4CCCCC4)c3n1)C2=O | inactive
COc1c(N2C[C@@H]3CCCN[C@H]3C2)c(F)cc2c(=O)c(C(=O)O)cn(C3CC3)c12 | inactive
CC(C)(C)NC(=O)[C@H]1CN(Cc2cccnc2)CCN1C[C@@H](O)C[C@@H](Cc1ccccc1)C(=O)N[C@H]1c2ccccc2C[C@H]1O | inactive
O=c1c2ccccc2nc2n1CCc1c-2[nH]c2ccccc12 | inactive
CNC(=O)c1ccc(-c2cnc3ncc(Cc4ccc5ncccc5c4)n3n2)cc1F | inactive
CC(C)c1noc(N2CCC(COc3ccc(-c4ccc(S(C)(=O)=O)cc4)nc3)CC2)n1 | inactive
Cc1ccc(C(=O)Nc2cccc(C(F)(F)F)c2)cc1-c1ccc2nc(NCCN3CCOCC3)ncc2c1 | 14.8 µM (active)
CN1c2cc(O)c(N=NC(N)=O)cc2CC1S(=O)(=O)O (stereo not given) | inactive
CC1(C)CCC(c2ccc(Cl)cc2)=C(CN2CCN(c3ccc(C(=O)NS(=O)(=O)c4ccc(N[C@H](CCN5CCOCC5)CSc5ccccc5)c(S(=O)(=O)C(F)(F)F)c4)cc3)CC2)C1 | inactive
CN(C)c1nc(Cc2ccc(NC(=O)c3ccc4ccccc4c3)cc2)nc(Cl)c1CC(=O)O | inactive

SMILES | Potency
C=CC(=O)Nc1cc2c(Nc3ccc(F)c(Cl)c3)ncnc2cc1OCCCN1CCOCC1 | inactive
NC(=O)Nc1cc(-c2cccc(F)c2)sc1C(=O)N[C@H]1CCCNC1 | inactive
COc1cc(=C2C=c3ccccc3=N2)[nH]c1=Cc1[nH]c(C)cc1C | 10.5 µM (active)
C=CC(=O)Nc1cc2c(Nc3ccc(F)c(Cl)c3)ncnc2cc1C#CC(C)(C)N1CCN(C)CC1 | inactive
Cc1cnc(-c2cnc(NCCNc3ccc(C#N)cn3)nc2-c2ccc(Cl)cc2Cl)[nH]1 | inactive
COc1cc2c(NC3CCN(C(C)C)CC3)nc(C3CCCCC3)nc2cc1OCCCN1CCCC1 | 20.9 µM (active)
COc1ccc2c(OCc3nnc4ccc(-c5ccccc5)nn34)ccnc2c1 | inactive
CC(C)[C@H](C(=O)Nc1ccc(C(=O)NO)cc1)c1ccccc1 | 16.6 µM (active)
CC=C1NC(=O)[C@H]2CSSCCC=C[C@H](CC(=O)N[C@H](C(C)C)C(=O)N2)OC(=O)[C@H](C(C)C)NC1=O | 0.0526 µM (active)
COc1ccc(-n2nc(C(N)=O)c3c2C(=O)N(c2ccc(N4CCCCC4=O)cc2)CC3)cc1 | inactive
O=C(O)c1ccc2c(c1)nc(Nc1cccc(Cl)c1)c1ccncc12 | inactive
CN1CCC(CNc2ccc3ncc(-c4cccc(OC(F)(F)F)c4)n3n2)CC1 | 18.7 µM (active)
NCC(=O)Nc1ccc(-n2nc(C(F)(F)F)cc2-c2ccc3c(ccc4ccccc43)c2)cc1 | inactive
Cn1c2cc(S(C)=O)sc2c2cnn(Cc3cccc(N)c3)c(=O)c21 (stereo not given) | inactive
CN(C)CC(C)(C)CNc1nn2c(-c3ccccc3)nnc2cc1C1CCC1 | inactive
O=C(O)Cn1nnc(-c2cc(N3CCC(Oc4cc(F)ccc4Br)CC3)no2)n1 | inactive
CC[C@H](CO)Nc1nc(NCc2ccccc2)c2ncn(C(C)C)c2n1 | inactive
COC(=O)[C@]12CCC(C)(C)C[C@@H]1[C@@H]1C(=O)C=C3[C@@]4(C)C=C(C#N)C(=O)C(C)(C)[C@@H]4CC[C@@]3(C)[C@]1(C)CC2 | 5.9 µM (active)
COCCOc1ccc2c(c1)ncn2-c1ccc2cccc(N3CCC(N)CC3)c2n1 | inactive
O=C(O)[C@H](Cc1c[nH]c2ccccc12)N1C(=O)c2ccccc2C1=O | inactive
